Some test systems named below: NCI-H23 lung; NCI-H226 lung; HOP-62 NSCLC; NCI-H460 lung; HOP-92 NSCLC; NCI-H522 lung; A549/ATCC NSCLC; 786-0 renal; COLO 205 colon.
What all share (assay): NCI-60 one-dose screen, 48 h (100 = growth as untreated, 0 = no growth, -100 = all killed)
What all share (settings): 10 µM unless noted

Structures are written as SMILES. The panel holds about 83,000 compounds, 20% with a hit somewhere; the sample as a whole holds those more often.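 Percent growth is the endpoint: 0 to 100 indicates growth inhibition (40 means 60% inhibition), 0 means no net growth, and negative values indicate cell death.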 Values without a mark were called inactive. Calls of active or inactive are those of the source. How the source made its calls: active means growth percent below 10; inactive means the rest.

`NC(=S)N/N=C(/C=C/c1cn(-c2ccccc2)nc1-c1ccc(Cl)cc1)c1cc2ccccc2oc1=O`: the growth with NCI-H23 lung was 46.5%; with NCI-H226 lung it was 62.2%; with HOP-62 NSCLC, 43%; in the experiment on NCI-H460 lung it was 18.3%; in the experiment on HOP-92 NSCLC, 70.2%; with NCI-H522 lung, 46.9%. In addition, the growth in the experiment on A549/ATCC NSCLC was 41.4%; in the experiment on 786-0 renal, 58.1%; in the experiment with COLO 205 colon it was 38.1%.

Consider `COc1ccc(-c2no[n+]([O-])c2Nc2ccccc2Br)cc1`, for which the growth with NCI-H23 lung is 91.8%; in the experiment with NCI-H226 lung, -13% (active); with HOP-62 NSCLC, 84.5%; in the experiment on NCI-H460 lung, 101%; with HOP-92 NSCLC, 73%; with NCI-H522 lung it was 81.4%. The growth in the experiment on A549/ATCC NSCLC is 102%; with 786-0 renal it was 106%; in the experiment with COLO 205 colon, 107%.

`COc1cc2c3c(n(CCCN4CCCCC4)c(=O)c2cc1OC)-c1cc2c(cc1C3=O)OCO2`: the growth is -91.9% (active) in the experiment with NCI-H23 lung; -61.6% (active) in the experiment with NCI-H226 lung; -71.4% (active) with HOP-62 NSCLC; -84.7% (active) in the experiment with NCI-H460 lung; -80.2% (active) in the experiment on NCI-H522 lung; -58.4% (active) in the experiment with A549/ATCC NSCLC. Further, the results for the growth in the experiment on 786-0 renal and with COLO 205 colon were -55.9% (active) and -88.8% (active), respectively.

Consider `COc1ccc(-c2nc(SCCC(C)C)nc(N/N=C\c3ccc(O)cc3)c2C#N)cc1`, for which the growth is 36.3% in the experiment with NCI-H23 lung; 97.3% in the experiment with NCI-H226 lung; 61.9% in the experiment with HOP-62 NSCLC; 10.9% with NCI-H460 lung; 67.7% in the experiment with HOP-92 NSCLC; 87.7% with NCI-H522 lung. Besides, the values for the growth with A549/ATCC NSCLC, in the experiment on 786-0 renal and in the experiment on COLO 205 colon were 60.2%, 34% and 106%, respectively.

As for `CCOC(=O)c1c(Nc2ccccc2)nn2c(-c3ccc(Br)cc3)ccnc12`, the growth in the experiment on NCI-H23 lung was 64.9%; with NCI-H226 lung, 63.3%; in the experiment on HOP-62 NSCLC, 47.4%; in the experiment on NCI-H460 lung it was 33.9%; with HOP-92 NSCLC it was 28.2%; with NCI-H522 lung, 80.9%. Further, the growth with A549/ATCC NSCLC is 56.4%; with 786-0 renal it was 54.3%; with COLO 205 colon it was 80.1%.

Consider `Cc1cnc2nc(NN)[nH]n12`, for which the growth in the experiment with NCI-H23 lung was 104%; in the experiment with NCI-H226 lung, 93.4%; in the experiment with HOP-62 NSCLC, 93%; in the experiment with NCI-H460 lung it was 103%; in the experiment on HOP-92 NSCLC it was 100%; with NCI-H522 lung it was 93.1%. Also, the growth is 99.2% with A549/ATCC NSCLC, 103% with 786-0 renal and 101% in the experiment on COLO 205 colon.

As for `COc1ccc(N2C(=O)c3cc(OC)c(OC)cc3NC2SCc2ccccc2)cc1` (stereo not given), the growth in the experiment with NCI-H23 lung is 107%; in the experiment on NCI-H226 lung it was 102%; in the experiment on HOP-62 NSCLC, 107%; with NCI-H460 lung, 122%; with HOP-92 NSCLC it was 112%; with NCI-H522 lung, 95.2%. Besides, the growth with A549/ATCC NSCLC was 110%; in the experiment on 786-0 renal, 117%; in the experiment with COLO 205 colon it was 109%.

In the case of `Cc1cc(O)c2c(c1)C(=O)C(c1c(C)cc3c(c1O)C(=O)C=CC3=O)=CC2=O`, the growth with NCI-H23 lung was 89.9%; in the experiment with NCI-H226 lung it was 97.7%; in the experiment with HOP-62 NSCLC, 98.6%; in the experiment on NCI-H460 lung, 109%; in the experiment on HOP-92 NSCLC, 108%; with NCI-H522 lung it was -36.9% (active). Further, the growth in the experiment on A549/ATCC NSCLC was 98.6%; in the experiment with 786-0 renal it was 37.4%; in the experiment on COLO 205 colon, -19.3% (active).

Regarding `CC(=O)c1sc(Nc2cccc(Nc3nc(C)c(C)s3)c2)nc1C`, the growth was 63.2% in the experiment on NCI-H23 lung; 65.4% in the experiment with NCI-H226 lung; 77.8% in the experiment on HOP-62 NSCLC; 45.6% in the experiment on NCI-H460 lung; 63.6% in the experiment on HOP-92 NSCLC; 46.2% in the experiment on NCI-H522 lung. Moreover, the growth in the experiment on A549/ATCC NSCLC is 65.8%; with 786-0 renal it was 55.7%; with COLO 205 colon, 77.7%.

With `CSc1nccc(-c2c(-c3ccc(F)c(OCc4ccc(F)cc4)c3)nc3sccn23)n1`, the growth in the experiment with NCI-H23 lung was 60.2%; in the experiment on NCI-H226 lung, 76.6%; in the experiment with HOP-62 NSCLC, 104%; in the experiment on NCI-H460 lung, 89.8%; in the experiment on HOP-92 NSCLC, 54.5%; in the experiment on NCI-H522 lung, 66.7%. In addition, the results for the growth in the experiment with A549/ATCC NSCLC, in the experiment on 786-0 renal and with COLO 205 colon were 78.7%, 74.4% and 83.8%, respectively.

As to `C#Cc1ccc(NC(=O)c2ccc(/C=C/C(=O)c3nccn3C)cc2)c(F)c1`, the growth in the experiment on NCI-H23 lung was 11.4%; with NCI-H226 lung, 42.8%; in the experiment with HOP-62 NSCLC it was 2.11% (active); in the experiment with NCI-H460 lung it was 6.28% (active); in the experiment with HOP-92 NSCLC it was 67.5%; in the experiment with NCI-H522 lung it was 20.4%. Besides, the figures for the growth in the experiment with A549/ATCC NSCLC, with 786-0 renal and in the experiment on COLO 205 colon were 19.9%, 37.7% and 73%, respectively.

For the molecule `COc1cc(C2CC(c3ccc(Nc4nc(NCCO)nc(Nc5ccc(Cl)cc5)n4)cc3)=Nc3c(N)nc(N)nc3N2)cc(OC)c1OC` (stereo not given), the growth is 74% in the experiment with NCI-H23 lung; 81.7% in the experiment on NCI-H226 lung; 43.3% in the experiment with HOP-62 NSCLC; 56.3% with NCI-H460 lung; 43.5% in the experiment with HOP-92 NSCLC; 60.7% in the experiment on NCI-H522 lung. In addition, the growth is 103% with A549/ATCC NSCLC, 46.9% with 786-0 renal and 90.4% in the experiment on COLO 205 colon.

For `NS(=O)(=O)c1ccc(Nc2nc(N/N=C/c3ccc([N+](=O)[O-])cc3)nc(Nc3ccccc3)n2)cc1`, the growth in the experiment on NCI-H23 lung was 12.2%; in the experiment with NCI-H226 lung, 59.6%; in the experiment with HOP-62 NSCLC, 9.49% (active); with NCI-H460 lung, 1.55% (active); with HOP-92 NSCLC it was 49.1%; in the experiment on NCI-H522 lung it was 48.3%. Moreover, the growth is 96.9% in the experiment with A549/ATCC NSCLC, 10.4% in the experiment with 786-0 renal and 23.1% with COLO 205 colon.

For `CCN(CC)CCN1C(=O)c2c(c3c4cccnc4[nH]c3c3ccc4ccccc4c23)C1=O`, the growth in the experiment with NCI-H23 lung is 60.3%; in the experiment with NCI-H226 lung, 79.4%; in the experiment with HOP-62 NSCLC, 38.4%; in the experiment on NCI-H460 lung, 13.8%; in the experiment on HOP-92 NSCLC, 91.9%; in the experiment on NCI-H522 lung it was 65.4%. The growth with A549/ATCC NSCLC is 60%; with 786-0 renal, 60.9%; with COLO 205 colon it was 72.1%.

These data come from PubChem BioAssay (NCI).
